Assay [1] in a line: P-glycoprotein substrates identified in KB-8-5-11 adenocarcinoma cell line, qHTS therapeutic library screen (AID 1346987). Note: nearly all actives have a fitted effect of over 65% in size. Note: potency is the fitted concentration of half-maximal effect. The note with it: outcome: dose series up to 44.5 µM unless noted. The method, boiled down: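 KB-8-5-11: colchicine-selected sub-line of KB-3-1 over-expressing P-gp; assay medium lacked colchicine. 72 h drug exposure at 37 degree C, CellTiter-Glo.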
A general note: qHTS replaces the single test concentration by a dilution series.

Assay [2] is described as follows: NS1 protein of Zika virus - qHTS assay to identify small molecule inhibitors in human HEK 293 cells (AID 1347053). Note: series mostly up to about 46 µM; nearly all actives have a fitted effect of over 55% in size. The method, boiled down: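 HEK 293 cells, seeded 20 h at 37 C, were pretreated with compound 1 h, then infected with ZIKV MR766 (MOI = 0.5) for 24 h. NS1 was read by TR-FRET with two anti-NS1 antibodies, normalized to uninfected and infected wells.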

A short description of assay [3]: qHTS of pediatric cancer cell lines to identify multiple opportunities for drug repurposing: Primary screen for TC32 cells (AID 1347089). Note: nearly all actives have a fitted effect of over 60% in size. The method, boiled down:
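Measured quantity: luminescence from CellTiter-Glo, reflecting metabolically active TC32 cells following 48 h of compound. Curves came straight from multi-point titrations, with 8 or 11 points in primary and 11 in confirmatory screening.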

A short description of assay [4]: qHTS of pediatric cancer cell lines to identify multiple opportunities for drug repurposing: Primary screen for DAOY cells (AID 1347090). Note: series mostly up to about 46 µM; nearly all actives have a fitted effect of over 55% in size. The method, boiled down:
(§1)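 Cell viability, CellTiter-Glo luminescence; 500-1,000 cells/well, 8- or 11-point titration, 48 h compound exposure at 37 degrees C, 5% CO2. Controls: DMSO neutral, bortezomib 2.3 µM final as positive.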

Assay [5] in a line: qHTS of pediatric cancer cell lines to identify multiple opportunities for drug repurposing: Primary screen for SJ-GBM2 cells (AID 1347091). The method, boiled down: as §1
Assay [6] is described as follows: qHTS of pediatric cancer cell lines to identify multiple opportunities for drug repurposing: Primary screen for A673 cells (AID 1347092). Note: nearly all actives have a fitted effect of over 45% in size. A digest of the protocol:
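Cells are plated, rested 5 h, dosed by pintool, incubated 48 h, then lysed with CellTiter-Glo and read by luminescence. DMSO is the neutral control; bortezomib at 2.3 uM final is the positive control.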

Assay [7] can be described thus: qHTS of pediatric cancer cell lines to identify multiple opportunities for drug repurposing: Primary screen for SK-N-MC cells (AID 1347093). Note: series mostly up to about 46 µM. A digest of the protocol:
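Metabolically active cells were quantified by ATP-dependent luminescence (CellTiter-Glo, 15 min at room temperature) following 48 h treatment. Cells had been plated at 500-1,000 per well and settled for 5 h beforehand.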

Assay [8] is described as follows: qHTS of pediatric cancer cell lines to identify multiple opportunities for drug repurposing: Primary screen for BT-37 cells (AID 1347094). Note: series mostly up to about 57 µM. The method, boiled down: (§2)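 Viability was measured as metabolically active cells after 48 hours of treatment, read by CellTiter-Glo luminescence. Compounds were tested at multiple final concentrations, giving concentration-response curves.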

Assay [9] can be described thus: qHTS of pediatric cancer cell lines to identify multiple opportunities for drug repurposing: Primary screen for NB-EBc1 cells (AID 1347095). The method, boiled down:
as §2

The nature of assay [10]: qHTS of pediatric cancer cell lines to identify multiple opportunities for drug repurposing: Primary screen for U-2 OS cells (AID 1347096). Note: nearly all actives have a fitted effect of over 50% in size. A digest of the protocol: (§3)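 Cells (500-1,000/well) rested 5 h, then received compounds for 48 h; metabolically active cells were measured by CellTiter-Glo luminescence. Final concentrations spanned up to 46 µM (MIPE, 11-point) or 0.59 nM-46 µM (NPC, 8-point) in primary screens, 11-point in follow-ups.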

The nature of assay [11]: qHTS of pediatric cancer cell lines to identify multiple opportunities for drug repurposing: Primary screen for Saos-2 cells (AID 1347097). Note: nearly all actives have a fitted effect of over 40% in size. Note: potency is the fitted concentration of half-maximal effect. A digest of the protocol: as §2
A short description of assay [12]: qHTS of pediatric cancer cell lines to identify multiple opportunities for drug repurposing: Primary screen for NB1643 cells (AID 1347099). Note: nearly all actives have a fitted effect of over 50% in size. The method, boiled down: as §2
Assay [13] in a line: qHTS of pediatric cancer cell lines to identify multiple opportunities for drug repurposing: Primary screen for LAN-5 cells (AID 1347100). The method, boiled down:
as §3

Assay [14] in a line: qHTS of pediatric cancer cell lines to identify multiple opportunities for drug repurposing: Primary screen for BT-12 cells (AID 1347101). Note: nearly all actives have a fitted effect of over 25% in size. The method, boiled down: as §3
Assay [15] can be described thus: qHTS of pediatric cancer cell lines to identify multiple opportunities for drug repurposing: Primary screen for SK-N-SH cells (AID 1347098). Note: nearly all actives have a fitted effect of over 65% in size. A digest of the protocol: as §3
The target of assay [16] is Atrial natriuretic peptide receptor 1 (Homo sapiens) (UniProt P16066). Put plainly: Natriuretic polypeptide receptor (hNpr1) antagonism - Pilot CMLD screen (AID 1347052; calls by dose curve;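 note: HEK293 cells with hNpr1 stimulated by hNppA peptide at 0.1 nM; cGMP level read as GloSensor luciferase luminescence after agonist stimulation; series mostly up to about 9.2 µM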). On the procedure: In order to identify small molecular compounds that inhibit the hNpr1 receptor we developed a high-throughput assay to measure inhibition of the guanylate cyclase activity of the receptor. cGMP production was measured using a circular permutated Firefly luciferase (FLuc) enzyme functionally linked to the cGMP binding domain of human phosphodiesterase 5 (GloSensor technology pGS-40F, (Fan, F. et al. 2008). The cGMP-sensor was expressed in human embryonic kidney 293 (HEK-293) cells and FLuc activity was measured after stimulation with hNrp agonist peptide. hNrp agonists activates the receptor's associated guanylyl cyclase (GC) domain producing cGMP which then binds to the GloSensor resulting in FLuc activation, the enzymatic activity of which can be measured as bioluminescence with addition of luciferin substrate.
Atrial natriuretic peptide receptor 1 (Homo sapiens), sequence (P16066 whole entry, looked up, the tested form may be a part): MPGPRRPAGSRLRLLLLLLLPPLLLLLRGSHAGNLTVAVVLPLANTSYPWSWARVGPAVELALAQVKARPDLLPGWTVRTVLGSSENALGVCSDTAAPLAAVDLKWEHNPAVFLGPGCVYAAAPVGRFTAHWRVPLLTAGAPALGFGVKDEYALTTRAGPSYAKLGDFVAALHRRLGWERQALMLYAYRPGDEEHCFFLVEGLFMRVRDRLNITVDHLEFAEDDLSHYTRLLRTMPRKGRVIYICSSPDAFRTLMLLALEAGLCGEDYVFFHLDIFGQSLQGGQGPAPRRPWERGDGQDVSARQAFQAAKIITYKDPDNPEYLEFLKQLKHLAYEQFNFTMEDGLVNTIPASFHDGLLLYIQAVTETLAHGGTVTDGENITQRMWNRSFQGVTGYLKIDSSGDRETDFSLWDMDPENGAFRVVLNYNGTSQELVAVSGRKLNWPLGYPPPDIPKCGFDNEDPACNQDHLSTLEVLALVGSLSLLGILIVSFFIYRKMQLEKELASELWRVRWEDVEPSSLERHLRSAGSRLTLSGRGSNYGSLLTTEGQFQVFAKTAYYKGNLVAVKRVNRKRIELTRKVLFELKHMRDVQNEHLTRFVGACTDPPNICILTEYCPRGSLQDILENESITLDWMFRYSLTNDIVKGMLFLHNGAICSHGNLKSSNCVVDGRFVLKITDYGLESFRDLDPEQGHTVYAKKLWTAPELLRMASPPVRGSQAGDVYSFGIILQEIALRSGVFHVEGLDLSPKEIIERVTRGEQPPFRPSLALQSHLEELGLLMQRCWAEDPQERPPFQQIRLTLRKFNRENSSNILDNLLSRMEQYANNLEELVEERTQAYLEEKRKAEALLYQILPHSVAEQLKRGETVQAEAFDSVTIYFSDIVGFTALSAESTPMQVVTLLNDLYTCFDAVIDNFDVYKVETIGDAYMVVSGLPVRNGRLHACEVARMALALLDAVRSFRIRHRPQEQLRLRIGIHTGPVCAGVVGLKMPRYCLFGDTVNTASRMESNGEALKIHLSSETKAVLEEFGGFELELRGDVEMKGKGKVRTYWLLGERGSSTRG
This assay was initially piloted by testing with a small library of specialty compounds.
PROTOCOL TABLES (as described by Inglese J, Shamu CE and Guy RK. 2007)
SEQUENCE No. (e.g., 1, 2, 3, etc.); […] (e.g., Cells, Incubation, Reagent, etc.); VALUE and DESCRIPTION.
1. Cells. […]
7. […] GloSensor baseline pre-read luminescence measured using CCD-based camera (Viewlux). […]
10. […] GloSensor post-hNppA luminescence measured using CCD-based camera (Viewlux). […]
1. […] Cells counted with Invitrogen Countess (30,000,000 - 50,000,000 cells/flask). […]

Results filed as inconclusive are left out. Activity calls are given as the source filed them. Unless noted, calls come from the whole dose curve; as a rule, active = well fitted curve in the direction sought with a large enough effect; inconclusive = small, poorly fitted or top-dose-only effect, or another doubt; inactive = no such curve, though single readings can be large; an effect the other way counts as inactive or inconclusive. Where a SMILES comes first, the peptide text is derived from it. Bridges are numbered along the chain shown (N, C = ends). [ ]: non-standard residue; d: D form. The star is where a group is joined. X1 = CC[C@@H](C)[C@@H](N)C1=N[C@H](C(=O)*)CS1; d(aIle) = CC[C@H](C)[C@@H](N)C(=O)O; dOrn = NCCC[C@@H](N)C(=O)O

Regarding `O=C(OCc1ccccc1)c1ccc(O)cc1`, the Potency result in [1], in assay [6], in assay [7], in assay [8] and in [11] was “inactive” each time. In addition, the call in assay [2], in assay [3], in assay [4], in [5], in assay [9] and in assay [10] was inactive. In addition, the outcome in assay [12], in [13] and in assay [14] was inactive.

Consider `CC(=O)OCC1=C(C(=O)O)N2C(=O)[C@@H](NC(=O)Cc3ccccc3)[C@H]2SC1`, for which the Potency result in [1] was “inactive”.

Turning to `CC(C)(COP(=O)(O)OP(=O)(O)OC[C@H]1O[C@@H](n2cnc3c(N)ncnc32)[C@H](O)[C@@H]1OP(=O)(O)O)C(O)C(=O)NCCC(=O)NCCS` (some centres undefined), the Potency result in assay [1] was “inactive”.

For the molecule `NS(=O)(=O)c1cc2c(cc1Cl)NC(Cc1ccccc1)NS2(=O)=O` (centres undefined), the Potency entry in assay [1] is “inactive”.

On to `Cc1ccccn1`, for which the Potency entry in [1] was “inactive”.

As to `CN(C)CCCSc1ccccc1NC(=O)/C=C/c1ccccc1`, the result in [2], in [3], in assay [4], in [9], in [10] and in assay [15] was inactive. In addition, the Potency result in assay [7] and in assay [8] was “inactive” in each case. The Potency in [11] was 21.1 µM (active).

On to `CNC(=O)[C@H](Cc1c[nH]c2ccccc12)NC(=O)[C@@H](CC(=O)NO)CC(C)C`, for which the Potency result in assay [1] is “inactive”.

In the case of `CC1CS(=O)(=O)CCN1/N=C/c1ccc([N+](=O)[O-])o1` (centres undefined), the Potency entry in [1] was “inactive”.

As to `O=C(O)CCC(=O)c1ccc(-c2ccccc2)cc1`, the molecule was called inactive in [2], in assay [3], in [4], in assay [5], in assay [9] and in [10]. In addition, the outcome in assay [15], in assay [12], in assay [13] and in assay [14] was inactive. Moreover, the Potency result in assay [6], in [7], in assay [8] and in assay [11] was “inactive” each time.

As to `Cc1c(O)c(=O)ccn1C`, the Potency result in assay [1] was “inactive”. Also, in [16], the molecule was called inactive.

On to `Nc1nccs1`, for which, in assay [1], the Potency entry is “inactive”.

As to `CCCCC[C@H](O)/C=C/[C@H]1[C@H](O)CC(=O)[C@@H]1CCCCCCC(=O)O`, the Potency entry in assay [1] was “inactive”.

Consider `O=C1c2ccccc2C(=O)c2c1ccc(O)c2O`, for which the result in [2], in assay [3], in assay [4], in assay [9], in assay [10] and in [15] was inactive. Besides, the result in [12], in [13] and in [14] was inactive. Also, the Potency result in assay [6] and in [7] was “inactive” each time. For the same molecule, the Potency in [11] was 23.7 µM (active).

In the case of `CC[C@@H](C)[C@@H](N)C1=N[C@H](C(=O)N[C@@H](CC(C)C)C(=O)N[C@@H](CCC(=O)O)C(=O)N[C@@H](C(=O)N[C@@H]2CCCCNC(=O)[C@@H](CC(N)=O)NC(=O)[C@@H](CC(=O)O)NC(=O)[C@@H](Cc3cnc[nH]3)NC(=O)[C@@H](Cc3ccccc3)NC(=O)[C@@H]([C@H](C)CC)NC(=O)[C@@H](CCCN)NC2=O)[C@@H](C)CC)CS1` (X1-LE[d(aIle)][dK][dOrn][dI][dF][dH][dD][dN]; lactam 4-C), the Potency entry in assay [1] was “inactive”.

For `Cc1cc(-c2ccc(N=Nc3c(S(=O)(=O)O)cc4cc(S(=O)(=O)O)cc(N)c4c3O)c(C)c2)ccc1N=Nc1c(S(=O)(=O)O)cc2cc(S(=O)(=O)O)cc(N)c2c1O`, the Potency in assay [1] is 9.2 µM (active).

As to `C[N+]1(C)[C@@H]2CC(OC(=O)C(O)(c3cccs3)c3cccs3)C[C@H]1[C@@H]1O[C@@H]12` (some centres undefined), the Potency entry in assay [1] is “inactive”.

With `NC(N)=O`, the Potency entry in assay [1] was “inactive”.

With `O=C(O)[C@@H]1C[C@H](CP(=O)(O)O)CCN1`, the Potency entry in assay [1] is “inactive”.

In the case of `Nc1ccc(N=Nc2ccccc2)c(N)n1`, the Potency result in assay [1], in [6], in assay [7], in assay [8] and in assay [11] was “inactive” each time. Moreover, the result in assay [2], in assay [3], in [4], in assay [5], in assay [9] and in assay [10] was inactive. The molecule was called inactive in assay [12], in assay [13] and in assay [14].

In the case of `CCCCC/C=C\CCC(=O)N[C@H]1[C@H](Oc2c3cc4cc2Oc2ccc(cc2Cl)[C@@H](O[C@@H]2O[C@H](CO)[C@@H](O)[C@H](O)[C@H]2NC(C)=O)[C@@H]2NC(=O)[C@H](NC(=O)[C@@H]4NC(=O)[C@H]4NC(=O)[C@@H](Cc5ccc(c(Cl)c5)O3)NC(=O)[C@H](N)c3ccc(O)c(c3)Oc3cc(O)cc4c3)c3ccc(O)c(c3)-c3c(O[C@H]4O[C@H](CO)[C@@H](O)[C@H](O)[C@@H]4O)cc(O)cc3[C@@H](C(=O)O)NC2=O)O[C@H](CO)[C@@H](O)[C@@H]1O`, the Potency entry in [1] was “inactive”.

These data come from PubChem BioAssay (NCATS).
